Each compound was assayed against T1, Serine/threonine-protein kinase ULK3 (Homo sapiens) (UniProt Q6PHR2). Conditions: at 1 µM.
T1 sequence (whole entry): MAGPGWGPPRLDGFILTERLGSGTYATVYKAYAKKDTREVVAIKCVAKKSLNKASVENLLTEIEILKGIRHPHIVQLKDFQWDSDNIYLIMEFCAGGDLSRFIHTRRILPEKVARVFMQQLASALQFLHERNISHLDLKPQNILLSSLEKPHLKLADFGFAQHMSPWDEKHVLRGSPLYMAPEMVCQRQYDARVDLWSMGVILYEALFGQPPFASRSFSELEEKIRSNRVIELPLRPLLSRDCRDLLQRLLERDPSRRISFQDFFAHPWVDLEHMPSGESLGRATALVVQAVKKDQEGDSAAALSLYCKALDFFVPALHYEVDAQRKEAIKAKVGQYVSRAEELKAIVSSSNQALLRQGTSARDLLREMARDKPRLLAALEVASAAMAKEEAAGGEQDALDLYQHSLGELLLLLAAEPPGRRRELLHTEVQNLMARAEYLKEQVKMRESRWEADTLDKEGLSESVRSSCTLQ

| Structure (SMILES) | residual activity [%] |
| --- | --- |
| CN(C)CCCn1cc(C2=C(c3c[nH]c4ccccc34)C(=O)NC2=O)c2ccccc21 | 101 |
| Nc1cccc(-c2cc3c(Oc4cccc(O)c4)ncnc3[nH]2)c1 | 31 |
| CC(C)n1cnc2c(NCc3ccccc3)nc(NCCCO)nc21 | 95 |
| CC(C)n1cnc2/c(=N/c3cccc(Cl)c3)nc(NCCO)[nH]c21 | 42 |

These compounds were tested against T1, Serine/threonine-protein kinase ULK3 (Homo sapiens). Conditions: at 10 µM.

| Structure (SMILES) | residual activity [%] |
| --- | --- |
| O=Nc1c(-c2c(O)[nH]c3ccccc23)[nH]c2ccccc12 | 12 |
| COc1cc2ncc(-c3ccccc3)nc2cc1OC | 86 |
| Cc1cc(Nc2nc(-c3ccccc3)nc3ccccc23)n[nH]1 | 4 |
| Cc1cncc2cccc(S(=O)(=O)N3CCCN(C(=O)CN)C[C@H]3C)c12 | 59 |
| COc1cc2ncnc(N3CCN(C(=O)Nc4ccc(Oc5ccccc5)cc4)CC3)c2cc1OC | 90 |
| N#Cc1cnc2cnc(NCc3cccnc3)cc2c1Nc1ccc(F)c(Cl)c1 | 88 |
| O=C1Nc2ccccc2/C1=C1/Nc2ccccc2/C1=N\OCCC(O)CO (centres undefined) | 5 |
| Oc1c2ccccc2c2c3c(cccc13)N=N2 | 43 |
| COc1cccc(-c2cc(=O)c3ccccc3o2)c1N | 105 |
| Cc1cccc(-c2[nH]c(C(C)(C)C)nc2-c2ccc3c(c2)OCO3)n1 | 96 |
| CNc1cc2c(Nc3cccc(Br)c3)ncnc2cn1 | 70 |
| O=[N+]([O-])c1ccc(-c2nc(-c3ccc(F)cc3)c(-c3ccncc3)[nH]2)cc1 | 103 |
| O=C(O)c1ccc2c3c1cccc3c(=O)n1c3ccccc3nc21 | 70 |
| Cn1nc2c3c(cccc31)C(=O)c1ccccc1-2 | 84 |
| CCN(CC)C(=O)c1ccc(Nc2nc(OCC3CCCCC3)c3nc[nH]c3n2)cc1 | 8 |

From ChEMBL document CHEMBL2218924, “A broad activity screen in support of a chemogenomic map for kinase signalling research and drug discovery” (Biochem J, 2013)
